Values joined by “and” are separate entries in the source; they are usually repeats but may differ in a detail not shown here. Equal values may be shown once. Inconclusive results are not listed. More than one record can exist for a structure, and the calls need not agree. Active and inactive are the calls of the source. Calls come from the whole dose curve; as a rule, active = well fitted curve in the direction sought with a large enough effect; inconclusive = small, poorly fitted or top-dose-only effect, or another doubt; inactive = no such curve, though single readings can be large; an effect the other way counts as inactive or inconclusive.
Assays:
[1] = tested on: MKL-1; assay: qHTS assay to identify novel small-molecules to repurpose for Merkel cell carcinoma treatment (AID 1296009); settings: MCC and control cell lines, CellTiter-Glo viability, 72 h; series mostly up to 46 µM; note: nearly all actives have a fitted effect of over 60% in size
Procedure, shortened: (§1)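 Viability readout: ATP luminescence (CellTiter-Glo) after 72 hr drug exposure at 37 degree celsius. Dose-response format was 8 points for NPC and 11 points for MIPE; data normalized to in-plate controls.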

[2] = tested on: MKL-2; assay: as above; settings: MCC and control cell lines, CellTiter-Glo viability, 72 h; series mostly up to 46 µM
Procedure, shortened: as §1

[3] = tested on: NIH3T3; assay: as above; settings: MCC and control cell lines, CellTiter-Glo viability, 72 h; at 44.8 µM (top of the series) unless noted
Procedure, shortened: as §1

[4] = tested on: UISO; assay: as above; settings: MCC and control cell lines, CellTiter-Glo viability, 72 h; series mostly up to 46 µM
Procedure, shortened: as §1

[5] = tested on: WaGa; assay: as above; settings: MCC and control cell lines, CellTiter-Glo viability, 72 h; series mostly up to 46 µM
Procedure, shortened: as §1

[6] = tested on: C33A; assay: Primary qHTS to identify gynecologic anti-cancer compounds using libraries of approved drugs and bioactive compounds (AID 1345084); settings: Gynecologic cancer cell panel viability, ATPlite luminescence, 48 h; series mostly up to 57.5 µM; note: nearly all actives have a fitted effect of over 55% in size
Procedure, shortened: (§2)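 48 h compound exposure at 37 C, 5% CO2; five-point qHTS. ATPlite luminescence readout of cell ATP.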

[7] = tested on: CAOV3; assay: as above; settings: Gynecologic cancer cell panel viability, ATPlite luminescence, 48 h; series mostly up to 57.5 µM
Procedure, shortened: as §2

[8] = tested on: CASKI; assay: as above; settings: Gynecologic cancer cell panel viability, ATPlite luminescence, 48 h; series mostly up to 57.5 µM
Procedure, shortened: as §2

[9] = tested on: Es-2; assay: as above; settings: Gynecologic cancer cell panel viability, ATPlite luminescence, 48 h; series mostly up to 57.5 µM
Procedure, shortened: as §2

[10] = tested on: Hek293T; assay: as above; settings: Gynecologic cancer cell panel viability, ATPlite luminescence, 48 h, control line for the selectivity index; series mostly up to 57.5 µM
Procedure, shortened: as §2

[11] = tested on: JEG-3; assay: as above; settings: Gynecologic cancer cell panel viability, ATPlite luminescence, 48 h; series mostly up to 57.5 µM
Procedure, shortened: as §2

[12] = tested on: OV90; assay: as above; settings: Gynecologic cancer cell panel viability, ATPlite luminescence, 48 h; series mostly up to 57.5 µM
Procedure, shortened: as §2

[13] = tested on: PA-1; assay: as above; settings: Gynecologic cancer cell panel viability, ATPlite luminescence, 48 h; series mostly up to 57.5 µM
Procedure, shortened: as §2

[14] = tested on: SKOV3; assay: as above; settings: Gynecologic cancer cell panel viability, ATPlite luminescence, 48 h; series mostly up to 57.5 µM
Procedure, shortened: as §2

[15] = tested on: Tov-21-G; assay: as above; settings: Gynecologic cancer cell panel viability, ATPlite luminescence, 48 h; series mostly up to 57.5 µM
Procedure, shortened: as §2

[16] = tested on: Tov112D; assay: as above; settings: Gynecologic cancer cell panel viability, ATPlite luminescence, 48 h; series mostly up to 57.5 µM
Procedure, shortened: as §2

[17] = tested on: astro; assay: Drug repurposing screens with cells derived from glioblastoma tumor samples (AID 1345199); settings: viability, ATP luminescence, 48 h; series mostly up to 45.9 µM; note: nearly all actives have a fitted effect of over 40% in size
Procedure, shortened: (§3)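 Primary testing used CD133+ neurospheres from four GBM patients, seven concentrations, 48 h exposure and ATP-based viability; confirmation added three slower-growing patient lines.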

[18] = tested on: HeLa; assay: Primary qHTS to identify gynecologic anti-cancer compounds using libraries of approved drugs and bioactive compounds (AID 1345084); settings: Gynecologic cancer cell panel viability, ATPlite luminescence, 48 h; series mostly up to 57.5 µM; note: nearly all actives have a fitted effect of over 55% in size
Procedure, shortened: as §2

[19] = Drug repurposing screens with cells derived from glioblastoma tumor samples (AID 1345199); settings: GBM patient neurospheres viability, ATP luminescence, 48 h; note: nearly all actives have a fitted effect of over 40% in size
Procedure, shortened: as §3

[20] = at 45.9 µM (top of the series), tumour line B
[21] = at 45.9 µM (top of the series), tumour line D
[22] = at 46 µM (top of the series), tumour line A
[23] = at 46.1 µM (top of the series), tumour line C
% is set by controls: 0 for no effect and ±100 for the full control effect; potency is the fitted concentration of half-maximal effect.

COc1cc2c(Nc3ccc(Br)cc3F)ncnc2cc1OCC1CCN(C)CC1
20.9 µM (active) and inactive: Potency [4]
inactive and 28.2 µM (active): Potency [11]
inactive and 12.6 µM (active): Potency [14]
inactive and 22.4 µM (active): Potency [6]
inactive: Potency [1] | Potency [2] | outcome [3] | Potency [5] | Potency [7] | Potency [8] | Potency [9] | Potency [10] | Potency [12] | Potency [13] | Potency [15]
inactive and 31.6 µM (active): Potency [16]
active: Potency [17] 14.1 µM

COc1nc(N)nc2c1ncn2[C@@H]1O[C@H](CO)[C@@H](O)[C@@H]1O
inactive: Potency [1] | Potency [2] | Potency [4] | Potency [6] | Potency [7] | Potency [8] | Potency [9] | Potency [18] | Potency [10] | Potency [11] | Potency [12] | Potency [13] | Potency [14] | Potency [15] | Potency [16] | activity, negative = cell killing [19, 20] -17.9% | activity, negative = cell killing [19, 21] 6.59% | activity, negative = cell killing [19, 22] -10% | activity, negative = cell killing [19, 23] -10.9% | Potency [17]
inactive and 18.7 µM (active): Potency [5]

COc1c(N2CCNC(C)C2)c(F)cc2c(=O)c(C(=O)O)cn(C3CC3)c12 (stereo unspecified)
inactive: Potency [1] | Potency [2] | outcome [3] | Potency [4] | Potency [5] | Potency [6] | Potency [7] | Potency [8] | Potency [9] | Potency [10] | Potency [11] | Potency [12] | Potency [13] | Potency [15] | Potency [16] | activity, negative = cell killing [19, 20] -10.7% | activity, negative = cell killing [19, 21] -20.8% | activity, negative = cell killing [19, 23] 14.5% | Potency [17]

CCc1cc(C(N)=S)ccn1
inactive: Potency [1] | Potency [2] | outcome [3] | Potency [4] | Potency [5] | Potency [7] | Potency [8] | Potency [9] | Potency [18] | Potency [10] | Potency [12] | Potency [13] | Potency [14] | Potency [15] | Potency [16] | activity, negative = cell killing [19, 20] -9.3% | activity, negative = cell killing [19, 21] -29.7% | activity, negative = cell killing [19, 23] -26.9% | Potency [17]

CC(C)(C)NC(=O)[C@H]1CC[C@H]2[C@@H]3CC[C@H]4NC(=O)C=C[C@]4(C)[C@H]3CC[C@]12C
active: Potency [14] 12.6 µM
inactive: Potency [1] | Potency [2] | outcome [3] | Potency [4] | Potency [5] | Potency [6] | Potency [7] | Potency [8] | Potency [9] | Potency [10] | Potency [11] | Potency [13] | Potency [15] | Potency [16] | activity, negative = cell killing ([19]; at 20 µM (top of the series), tumour line C) -3.62% | activity, negative = cell killing ([19]; at 21.2 µM (top of the series), tumour line B) -10.8% | activity, negative = cell killing ([19]; at 21.2 µM (top of the series), tumour line D) -2.64% | activity, negative = cell killing ([19]; at 21.3 µM (top of the series), tumour line A) -15% | Potency [17]

CN(C)CCc1c[nH]c2ccc(CS(=O)(=O)N3CCCC3)cc12
inactive: Potency [1] | Potency [2] | Potency [4] | Potency [5] | Potency [6] | Potency [7] | Potency [8] | Potency [9] | Potency [18] | Potency [10] | Potency [11] | Potency [12] | Potency [13] | Potency [14] | Potency [15] | Potency [16] | activity, negative = cell killing [19, 20] -15.8% | activity, negative = cell killing [19, 21] -5.89% | activity, negative = cell killing [19, 22] -32.2% | activity, negative = cell killing [19, 23] -0.0757%

O=c1oc2c(O)c(O)cc3c(=O)oc4c(O)c(O)cc1c4c23
inactive: Potency [1] | Potency [2] | Potency [4] | Potency [5] | Potency [6] | Potency [7] | Potency [8] | Potency [9] | Potency [18] | Potency [10] | Potency [11] | Potency [12] | Potency [13] | Potency [14] | Potency [15] | Potency [16] | activity, negative = cell killing [19, 20] -21.4% | activity, negative = cell killing [19, 23] -1.64%

CC(C)Cn1cnc2c(N)nc3ccccc3c21
inactive: Potency [1] | Potency [2] | Potency [4] | Potency [6] | Potency [7] | Potency [8] | Potency [9] | Potency [18] | Potency [10] | Potency [11] | Potency [12] | Potency [13] | Potency [14] | Potency [15] | Potency [16] | activity, negative = cell killing [19, 20] -23.5%
inactive and 20.9 µM (active): Potency [5]

CCN(CC)CCn1c(=O)c(Cc2ccc(OC)cc2)nc2ccccc21
inactive: Potency [1] | Potency [2] | outcome [3] | Potency [4] | Potency [5] | activity, negative = cell killing [19, 20] -5.87% | activity, negative = cell killing [19, 21] -15.6% | activity, negative = cell killing [19, 23] 14.7%
active: Potency ([19]; tumour line A) 10 µM

O=C(O)c1cc(=O)[nH]c(=O)[nH]1
inactive: Potency [1] | Potency [2] | Potency [4] | Potency [5] | Potency [6] | Potency [7] | Potency [8] | Potency [9] | Potency [18] | Potency [10] | Potency [11] | Potency [12] | Potency [13] | Potency [14] | Potency [15] | Potency [16] | activity, negative = cell killing [19, 20] -3.6% | activity, negative = cell killing [19, 21] 11.2% | activity, negative = cell killing [19, 22] -24.7% | activity, negative = cell killing [19, 23] -0.704% | Potency [17]

CCCN[C@H]1CCc2nc(N)sc2C1
inactive: Potency [1] | Potency [2] | Potency [4] | Potency [5] | Potency [6] | Potency [7] | Potency [8] | Potency [9] | Potency [18] | Potency [10] | Potency [11] | Potency [12] | Potency [13] | Potency [14] | Potency [15] | Potency [16] | activity, negative = cell killing [19, 20] 3.81% | activity, negative = cell killing [19, 21] 9.12% | activity, negative = cell killing [19, 22] -26.8% | activity, negative = cell killing [19, 23] -13%

Source: PubChem BioAssay (NCATS)
